Screening results from PubChem.
Measles CPE – compounds protecting cells from measles virus cytopathic effect, primary screen, measles RdRp inhibitor project, single point, MLSMR library, absorbance | Measles virus-infected cells, CPE protection | protection (pct of control), % at 4 µM | 140,000 tested, 1.5% active; in the data active means protection mostly above about 24%, no sharp cut-off; inactive means mostly below about 26%
PTPN22 act – LYP phosphatase activators, primary screen, biochemical, DiFMUP fluorescence, 2 µM | AID 697, 2007 | 96,000 tested, 0.11% active | activation, % at 2 µM | Tyrosine-protein phosphatase non-receptor type 22 (Homo sapiens), Q9Y2R2 | recombinant LYP; 0 = plate median, 100 = signal doubled;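 active means activation at 2 µM above a set limit, the mean plus 5 SD, cut at about 37% in these data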
LYP inh 2 – PTPN22 phosphatase inhibitors, primary screen, biochemical, DiFMUP fluorescence, 2 µM. Tyrosine-protein phosphatase non-receptor type 22 (Homo sapiens), Q9Y2R2. recombinant LYP catalytic domain. AID 640, 2007. inhibition, % at 2 µM. 96,000 tested, 0.21% active;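 active means inhibition at 2 µM at or above a set limit, the screen mean plus 3 SD, cut at about 24% in these data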
Of the large screens only hits and unclear results are named; the others gave an inactive call. In the library only some 1.7% were active in any assay of this set; here they are far more common.

O=C(Nc1ccc(-c2nc3ccc(NC(=O)c4cccs4)cc3[nH]2)cc1)c1cccs1	LYP inh 2 29
O=C1OCCC1Sc1nnc(-c2ccccc2)o1 (stereo not given)	none
Cc1nccn1CCc1nc(N)nc(N)n1	none
Cc1cccc(N(C(=O)c2ccc(Cl)cc2)C2CS(=O)(=O)CC2OC(=O)c2ccc(Cl)cc2)c1 (stereo not given)	LYP inh 2 24.9
O=c1c2ccccc2nnn1CSc1nnc2sc3ccccc3n12	Measles CPE 41.4
COC1OC(COC(=O)CNC(=O)OC(C)(C)C)C(O)C(O)C1O (stereo not given)	none (no result: PTPN22 act, LYP inh 2)
COc1ccc(OC)c(-c2nc3c(C)n[nH]c(=O)c3[nH]2)c1	none
COCCN(Cc1cc2cccc(C)c2[nH]c1=O)C(=O)c1ccccc1	none
O=C(COc1ccccc1)NCC1CCCO1 (stereo not given)	none
Cc1nnc(C)n1N1C(=O)c2cccc3cccc(c23)C1=O	Measles CPE 49
NC(=O)CSc1nnc(Cn2c(=O)sc3ccccc32)n1CCc1ccccc1	none (no result: PTPN22 act, LYP inh 2)
COc1ccc2cc(CN(Cc3ccco3)Cc3nnnn3C3CCCCC3)c(=O)[nH]c2c1	none
CC(C)=CC(=O)Nc1nnc(C)s1	Measles CPE 37.8
CC(C)OP(=O)(c1ccc(N(C)C)cc1)C(O)c1c(Cl)cccc1Cl (stereo not given)	none
O=[N+]([O-])c1ccc(C2Nc3cccc4cccc(c34)N2)cc1	none (no result: PTPN22 act, LYP inh 2)
CC1CCCCN1CC(=O)NC(=O)NCc1ccccc1 (stereo not given)	none (no result: PTPN22 act, LYP inh 2)
Cc1nn(Cc2c(Cl)cccc2Cl)c(C)c1NC(=O)c1cc(C(C)C)on1	Measles CPE 52
Cc1cc(C)n2nc(C(=O)NCc3ccccc3)nc2n1	none
C=CCn1c(C)cc(C(=O)COC(=O)CNC(=O)c2ccccc2)c1C	Measles CPE 26 (no result: PTPN22 act, LYP inh 2)
COc1ccnc(Oc2ccc(F)cc2)c1C(=O)N/C=N/OCc1ccc(F)cc1Cl	none
Cc1nc2ccccn2c1C(=O)NN=C1C2CC3CC(C2)CC1C3	Measles CPE 37.5 (no result: PTPN22 act, LYP inh 2)
CC1CCC(C(=O)NC(C(=O)NCCCN2CCOCC2)C(C)C)CC1 (stereo not given)	none
CCOC(=O)c1c(C2CC2)csc1NC(=O)COC(=O)c1ccc[n+]([O-])c1	none (no result: PTPN22 act, LYP inh 2)
O=C(/C=C/c1ccc(S(=O)(=O)NCc2ccco2)cc1)NCc1ccccc1Cl	none (no result: PTPN22 act, LYP inh 2)
Clc1ccc(C2=Nn3c(nnc3-c3cc(-c4ccccc4)n[nH]3)SC2)cc1	LYP inh 2 27.5
CCc1c(C(=O)Nc2ccccc2)c(C)[nH]c(=S)c1C#N	none
COc1ccnc(Oc2ccc(F)cc2)c1C(=O)N/C=N/OCc1ccc(Cl)cc1Cl	Measles CPE 29.3
CCOC(=O)N1CCN(c2nc(C(F)(F)F)nc3c(C)cc(C)cc23)CC1	none
N#C/C(=C\c1cccs1)c1nc2ccccc2[nH]1	none (no result: PTPN22 act, LYP inh 2)
CCN(CCNC(=O)C1CCN(S(=O)(=O)CC)CC1)c1ccccc1	Measles CPE 60
CCCCCCCCSc1n[nH]c(N)n1	none (no result: PTPN22 act, LYP inh 2)
CCOC(=O)C1=C(CC)OC(N)=C(C#N)C1c1ccc(NC(C)=O)cc1 (stereo not given)	Measles CPE 31 (no result: PTPN22 act, LYP inh 2)
CC(CN1CCOCC1)OC(=O)c1cccc(Br)c1 (stereo not given)	none
O=C(Cc1cccs1)Nc1ccc2c(c1)C(=O)OC2	none
O=C(N/N=C/C=C\c1ccco1)c1cccnc1	none
Cc1cccc2sc(NNC(=O)c3ccc4c(c3)OCCO4)nc12	Measles CPE 36.7 (no result: PTPN22 act, LYP inh 2)
COc1ccc(C(=O)Nn2c(SCC(=O)N3CCC(C)CC3)nc3ccccc3c2=O)cc1	none
Cc1ccc(NC(=O)COc2ccc(Br)cc2C)cc1	Measles CPE 26 (no result: PTPN22 act, LYP inh 2)
O=C1CC(N2C(=O)/C(=C/C=C/c3ccccc3)SC2=S)C(=O)N1c1ccccc1 (stereo not given)	none (no result: PTPN22 act, LYP inh 2)
c1ccc2c(c1)ncn2-c1ccc(-c2ccnc(-c3ccncc3)n2)cc1	none
Cc1ccc(NC(=O)CSc2nnc(NC(=O)c3ccc(S(=O)(=O)N4CCOCC4)cc3)s2)cc1	none (no result: PTPN22 act, LYP inh 2)
CCCCn1c(N)c(N(CCC(C)C)C(=O)CSc2nnc3ccccn23)c(=O)[nH]c1=O	none
c1ccc(-n2ncc3c(N4CCCCC4)ncnc32)cc1	none
COc1cccc(OCCCCCCN2CCOCC2)c1	none
Cn1c(=O)c2c(ncn2CCCNC2=CC(C)(C)CC(=O)C2)n(C)c1=O	Measles CPE 17.0
COc1cc(C(=O)N2CCC(C(=O)Nc3cccc(C(C)=O)c3)CC2)cc(OC)c1OC	none (no result: PTPN22 act, LYP inh 2)
O=C(/C=C/c1ccc(Cl)c([N+](=O)[O-])c1)Nc1cccnc1	Measles CPE 44
CCOC(=O)C1CCN(C(=O)c2sc3nc(-c4ccccc4)cn3c2C)CC1	none
O=C(NC1CCCCC1)NC1CC2CCC(C1)N2C(=O)NCc1ccccc1 (stereo not given)	none
C/C(=N\NC(=O)CSCc1ccccc1Br)c1cccc([N+](=O)[O-])c1	none (no result: PTPN22 act, LYP inh 2)
O=C(NCC1CCCO1)c1c(O)c2cccc3c2n(c1=O)CC3 (stereo not given)	Measles CPE 55.4
CCOC(=O)CNC(=O)C(=O)c1c(O)[nH]c2ccccc12	none
COc1ccc(OCCC(=O)OCC(=O)Nc2ccc(Br)cc2)cc1	none (no result: PTPN22 act, LYP inh 2)
CN(C)/C=C(\C(=O)c1ccc(F)cc1F)c1nnnn1-c1ccccc1	none (no result: PTPN22 act, LYP inh 2)
COc1cccc(/C=C2\N=C3CCCCCN3C2=O)c1	Measles CPE 36.2
O=C(COC(=O)COc1ccccc1)Nc1ccc(OC(F)(F)F)cc1	none
CC(C)(O)C#Cc1ccccc1C(=O)NC(CC(N)=O)C(=O)O (stereo not given)	Measles CPE 65.0
Cc1cc2occ(CC(=O)Nc3nnc(C4CC4)s3)c2cc1C	none
OCCN(/C=N/c1nc(-c2ccc(Br)cc2)cs1)CCO	Measles CPE 32.2
Cc1ccc(Oc2cc(C)nc(-c3ccccc3O)n2)cc1	none
O=c1c2cnn(-c3ccccc3)c2nc(-c2ccco2)n1-c1ccccc1	Measles CPE 35
CC1=CC(C)C2COC(c3ccc[n+](C)c3)C1C2C (stereo not given)	Measles CPE 57.5 (no result: PTPN22 act, LYP inh 2)
O=C(Nc1ccc2c(c1)OCO2)c1ccc(Cl)s1	Measles CPE 54.4
O=c1cc(N2CCCCC2)c(-c2ccccc2)nn1Cc1ccc(Cl)cc1Cl	Measles CPE 43.0
CC(C)COC(=O)N1CC(O)CC1C(=O)O (stereo not given)	none (no result: PTPN22 act, LYP inh 2)
COc1ccc(NS(=O)(=O)c2cccc(C(=O)NNC(=O)c3cc(C)oc3C)c2)cc1	none (no result: PTPN22 act, LYP inh 2)
O=C(CSc1nc2ccccc2c(=O)n1Cc1ccc(F)cc1)NCc1cccs1	none (no result: PTPN22 act, LYP inh 2)
Fc1ccc(F)c(CN2CCN(c3ncccn3)CC2)c1	none
CCOC(=O)CN1C(=O)SC(CC(=O)Nc2nccs2)C1=O (stereo not given)	Measles CPE 36.4
c1ccc(Cn2nnc3cnccc32)cc1	none (no result: PTPN22 act, LYP inh 2)
